The values that follow come from PubChem BioAssay AID493014 (National Center for Advancing Translational Sciences (NCATS), 2011).

About 170 (0.05%) of roughly 340,000 compounds were called active. Where a call stands in place of a potency, no number is given. Another 26% or so got no clear call; they are omitted. The call rests on the fitted dose curve; in most records, active means well fitted inhibition curve with a large enough effect in the signal ratio, with a control signal flat (not every such curve was filed as active); inconclusive means small, poorly fitted or top-dose-only effect, or effect the other way, or a change in a side signal; inactive means flat fitted curve, though single readings scatter; the % refers to the signal ratio. For the sample, actives were picked, then their nearest neighbours and some compounds at random.
Potency means the concentration at half of the fitted maximal effect.

A short description of the assay: qHTS Assay to Find Inhibitors of Chronic Active B-Cell Receptor Signaling. The settings on record: ABC-DLBCL IkBa-CBG/CBR reporter, luminescence ratio, 4 h; series mostly up to 46.1 µM. In outline: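 TMD8 ABC-DLBCL cells carrying doxycycline-inducible green luciferase fused to IkappaBalpha plus unfused red luciferase were exposed to compounds (up to 46 uM) for 4 hrs at 37C. Activity came from the overlap-corrected green/red luminescence ratio.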
In general terms: In qHTS, concentration-response curves come from the screen itself.
`Cc1ccc(S(=O)(=O)N2CCN(C(=O)Cn3c(=O)cnc4ccccc43)CC2)c(C)c1`: the Potency entry was “inactive”.

Consider `O=C(NCCC(=O)N1O[C@@H]2C=C[C@H]1C2)OCC1c2ccccc2-c2ccccc21`, for which the Potency entry is “inactive”.

`CC(=O)c1ccc(OCCCC(=O)Nc2ccc(C)c(S(=O)(=O)N3CCOCC3)c2)cc1`: the Potency result was “inactive”.

As for `COc1cccc(NC(=O)COC(=O)c2ccc3ccccc3n2)c1`, the Potency entry is “inactive”.

As to `Cc1ccc(-n2ncc3c2CC(C)(C)CC3NC(=O)Cc2c(C)noc2C)cc1` (stereo unspecified), the Potency result is “inactive”.

For `CCN(CC(=O)Nc1ccc(OC)cc1)C(=O)CSCc1ccc(C)cc1`, the Potency entry is “inactive”.

For the compound `COc1ccccc1N(C)S(=O)(=O)c1ccc(Cl)c(C(=O)Nc2ccncc2)c1`, the Potency entry is “inactive”.

Regarding `O=C(CNC(=O)c1ccco1)NNC(=O)c1ccc(Br)cc1`, the Potency entry is “inactive”.

`COc1ccc(CN2C(CC(=O)Nc3cccnc3)c3ccc(C(F)(F)F)cc3S2(=O)=O)cc1` (stereo unspecified): the Potency result was “inactive”.

Consider `CC1CCC(CN2CCN=C2N(C)C)CC1` (stereo unspecified), for which the Potency result was “inactive”.

Consider `CC(C)(C)OC(=O)C[C@@H]1C/C=C\C[C@H](CC(=O)N[C@@H](CO)Cc2ccccc2)C(=O)N[C@H](Cc2ccccc2)COC1=O`, for which the Potency entry is “inactive”.

Turning to `Cc1cccc(NC(=O)c2ccc(S(=O)(=O)N(C)c3ccccc3)cc2)n1`, the Potency result was “inactive”.

In the case of `CCC1=Nc2cc(C(=O)NCCCN3CCOCC3)ccc2Sc2ccc(Br)cc21`, the Potency entry was “inactive”.

As for `CCOC(=O)[C@@H]1[C@H]2COc3ccc(Br)cc3[C@H]2N2C(=O)N(c3ccc(C)cc3)C(=O)[C@@]12C`, the Potency result is “inactive”.

Turning to `COc1ccc(-c2nc3c(s2)CCc2onc(-c4ccc(OC)cc4)c2-3)cc1`, the Potency entry is “inactive”.

For the compound `O=C1COc2ccc(C(=O)CSc3ccc(Br)cc3)cc2N1`, the Potency entry is “inactive”.

Regarding `Cc1nn(Cc2ccccc2)c(C)c1C(=O)N1CCN(CC(=O)Nc2ccccc2Cl)CC1`, the Potency result was “inactive”.

As to `O=C1NC(Cc2ccc(O)cc2)c2nc3ccc(Cl)cc3c(=O)n2-c2ccccc21` (stereo unspecified), the Potency result is “inactive”.

For `COc1ccc(CNC(=O)CCn2cccc2)cc1`, the Potency entry was “inactive”.

With `COc1ccc(NC(=O)c2cnc(NS(=O)(=O)c3ccccc3)nc2)cc1`, the Potency result is “inactive”.

For the compound `Cc1c(O)c(C)c2c(c1O)C(=O)C[C@@H](c1ccccc1)O2`, the Potency result is “inactive”.

`Cc1cccc(Nc2nnc(SCC(=O)c3c(N)n(C4CC4)c(=O)[nH]c3=O)s2)c1C`: the Potency entry was “inactive”.

Consider `CCCCC/C=C/C1=CC(=O)C[C@H](c2ccc(Cl)cc2)C1`, for which the Potency entry is “inactive”.

Consider `CC(C)(C)OC(=O)Nc1ccc([C@@H](NC(=O)OC(C)(C)C)C(=O)OC(C)(C)C)cc1`, for which the Potency result is “inactive”.

As for `COc1ccc(N2CCN(C(CNS(=O)(=O)c3ccc(C)cc3)c3ccccc3)CC2)cc1` (stereo unspecified), the Potency result is “inactive”.

With `O=C1OC[C@@H]2CCCN2C(=O)[C@H](CC(=O)N(CCO)Cc2ccccc2)C/C=C\CC[C@@H]1Cc1ccc(F)cc1`, the Potency result is “inactive”.

For `CSCCC1NC(=O)N(CC(=O)Nc2cccc(S(=O)(=O)N3CCCCCC3)c2)C1=O` (stereo unspecified), the Potency result was “inactive”.

Turning to `Cc1cccc(C)c1NC(=O)COC(=O)c1c(C)nn(-c2ccccc2)c1C`, the Potency result is “inactive”.

With `COc1ccc(CNC(=O)C[C@H]2C[C@H](C(=O)N3CCOCC3)[C@@]3(CCC4CCCC4)c4[nH]c5ccc(Cl)cc5c4CCN3C2=O)cc1OC`, the Potency result was “inactive”.

With `Cc1ccc(S(=O)(=O)N(C)C)cc1NC(=O)CN1c2cccc3cccc(c23)S1(=O)=O`, the Potency entry was “inactive”.

`CSCCC(NC(=O)c1ccccc1)C(=O)N1CCN(Cc2ccc(Cl)cc2)CC1` (stereo unspecified): the Potency entry was “inactive”.

For `N#Cc1cccc(NC(=O)C2CCCN(C(=O)c3ccc(Cl)cc3)C2)c1` (stereo unspecified), the Potency entry is “inactive”.

`CC(C)(C)OC(=O)C[C@@H]1C/C=C\C[C@@H](CC(=O)N[C@H](CO)Cc2ccccc2)C(=O)NC[C@@H](c2ccccc2)OC1=O`: the Potency entry was “inactive”.

`CCOC(=O)N1CCN(C(=O)c2ccccc2N(Cc2ccccc2)S(=O)(=O)c2ccc(OC)cc2)CC1`: the Potency is 15.8 µM (active).

Take `O=C(NCCC1CCCCN1S(=O)(=O)c1ccc(Cl)cc1)C(=O)NCc1ccco1` (stereo unspecified): the Potency result is “inactive”.

For `CNS(=O)(=O)c1cccc(C(=O)OCCCC(=O)c2ccccc2)c1`, the Potency result was “inactive”.

As to `CC(C)(C)OC(=O)C[C@@H]1C/C=C\C[C@@H](CC(=O)N[C@@H](CO)Cc2ccccc2)C(=O)N2CCC[C@H]2COC1=O`, the Potency result is “inactive”.

For `O=S(=O)(NC1CCN(S(=O)(=O)c2ccc3c(c2)OCCO3)CC1)c1c(F)cccc1F`, the Potency result is “inactive”.

As for `O=C(O[C@@H]1[C@H](Cc2ccccc2)NS(=O)(=O)[C@H]2C[C@@H]3C=C[C@]12O3)c1ccccc1Br`, the Potency entry was “inactive”.

`Cc1ccc(C)c(N2CCN(C(=O)CCc3nc(-c4cccc(C(F)(F)F)c4)no3)CC2)c1`: the Potency entry is “inactive”.

In the case of `CN(C)S(=O)(=O)c1cccc(NC(=O)COc2ccc3ccccc3c2)c1`, the Potency entry was “inactive”.

As for `O=C(c1ccc(S(=O)(=O)NCc2ccco2)cc1)N1CCN(c2ccccc2)CC1`, the Potency entry is “inactive”.

Consider `CCOC(=O)C1CCN(C(=O)CN2C(=O)NC(C)(c3ccc4cc(OC)ccc4c3)C2=O)CC1` (stereo unspecified), for which the Potency result was “inactive”.

Take `O=C1C=CN2CCCC2CC1` (stereo unspecified): the Potency result is “inactive”.

For the compound `CN(C(=O)c1cccc(NC(=O)C2CCN(C(=O)OC(C)(C)C)CC2)c1)C1CCC1`, the Potency entry is “inactive”.

With `CN(CC(=O)Nc1ccc(Cl)c(C(F)(F)F)c1)C(=O)CCC(=O)c1ccccc1`, the Potency result was “inactive”.

Turning to `COc1ccc(CCN(C)C(=O)C23CC4CC(CC(Cl)(C4)C2)C3)cc1OC`, the Potency entry is “inactive”.

As for `COc1ccc(NC(=O)CN2C(=O)COc3ccc(S(=O)(=O)N4CCOCC4)cc32)c(OC)c1`, the Potency entry was “inactive”.

As for `Cc1ccc(NC(=O)CCC(=O)N2CCC(c3ccccc3)=N2)cc1S(=O)(=O)N1CCCCC1`, the Potency entry was “inactive”.

As to `CN(C(=O)c1cccc(NC(=O)Cc2ccc([N+](=O)[O-])cc2)c1)C1CCC1`, the Potency entry is “inactive”.

As to `COc1cccc(C2=CC(=O)C[C@H](c3ccc(OC)c(OC)c3)C2)c1`, the Potency entry is “inactive”.

As for `CCN(C[C@H]1N[C@@](Cc2ccccc2)(C(=O)OC)[C@H]2C(=O)N(Cc3ccccc3)C(=O)[C@@H]12)C(=O)c1ccc(C)cc1`, the Potency result was “inactive”.

Take `O=C(NC1CCCCCC1)C1CCN(C(=O)c2ccc(Cl)cc2)CC1`: the Potency result was “inactive”.

With `O=C(NCc1ccccc1CN1CCCC1)C1CCN(S(=O)(=O)c2ccc(Cl)cc2)CC1`, the Potency result is “inactive”.

Regarding `COc1ccc(-c2cc(=O)oc3cc(OC(C)C(=O)Nc4ccc(CN5CCOCC5)cc4)ccc23)cc1` (stereo unspecified), the Potency result is “inactive”.

With `COc1ccc(S(=O)(=O)N2CCCCCC2)cc1NC(=O)Cc1ccc(OC)c(OC)c1`, the Potency entry is “inactive”.

With `COc1cc2c(cc1OC)C(c1ccc(C)o1)CC(=O)N2` (stereo unspecified), the Potency entry is “inactive”.

Take `Cc1cc(Cl)c2oc(C(=O)N(C)C(C)c3ccccn3)c(C)c2c1` (stereo unspecified): the Potency entry was “inactive”.

On to `COCCCNC(=O)CC1C[C@H](C(=O)N2CCCCC2)[C@@]2(CCc3ccccc3)c3[nH]c4ccccc4c3CCN2C1=O` (stereo partly specified), for which the Potency entry is “inactive”.

For `COc1ccc(S(=O)(=O)N2CCCCC2)cc1NC(=O)c1cc([N+](=O)[O-])ccc1N1CCOCC1`, the Potency result is “inactive”.

Take `Cc1ccc(CC(=O)Nc2ccc(S(=O)(=O)N3CCOCC3)cc2)cc1C`: the Potency result is “inactive”.

Regarding `Cc1ccc(-n2ncc(C(=O)NC3CC3)c2C2CCN(C(=O)OC(C)(C)C)CC2)c(C)c1`, the Potency result was “inactive”.

Consider `CCN(c1ccccc1)S(=O)(=O)c1cccc(C(=O)NCc2ccccc2CN2CCOCC2)c1`, for which the Potency entry is “inactive”.

Consider `Oc1ccccc1CN1CCN(C(c2ccccc2)c2ccccc2)CC1`, for which the Potency entry was “inactive”.

Take `CC(C)(C)OC(=O)C[C@@H]1C/C=C\C[C@@H](CC(=O)NCCO)C(=O)N[C@H](Cc2c[nH]c3ccccc23)COC1=O`: the Potency entry was “inactive”.

As to `CCN1C(=O)[C@@H]2[C@@H](c3ccc(-c4ccc(OC)cc4)c(OC)c3)N3CCC[C@@]3(C(=O)OC)[C@@H]2C1=O`, the Potency entry was “inactive”.
